Only some compounds are listed: those with a hit (about 6.7% of all), similar ones and a draw of the others.
T cruzi growth-1 = inhibitors of T. cruzi proliferation. AID 624255. 77,000 compounds, 5.9% hits. inhibition, % at 8.34 µM. T. cruzi beta-gal in NIH3T3, GalScreen luminescence, 90 h;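 active = mean inhibition above about 93%, with at least 55% of replicates each passing it, limit read from the data, passing the limit was not always enough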
Pf Dd2 growth = P. falciparum Dd2 growth inhibition; SYBR Green, 72 h; hits give low values; 94,000 compounds, 2.3% hits; activity change, % at 10 µM; in the data active = activity change below about -80%
C diff HTS = C. difficile growth inhibition | 86,000 compounds, 0.25% hits | Clostridium difficile clinical isolate growth, OD600, 24 h; hits give low values | growth activity, negative = inhibition, % at 16 µg/mL (by protocol);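 active = mean growth activity at or below -80% and every replicate also at or below -80%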;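 also: 0% = DMSO wells and -100% = levofloxacin 16 µg/mL wells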
T cruzi growth-2 = blocks T. cruzi growth in NIH3T3 host cells | T. cruzi beta-gal in NIH3T3, GalScreen luminescence, 90 h | inhibition, % at 8.35 µM | 5,600 compounds, 72% hits | shares compounds with T cruzi growth-1;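 active = mean replicate inhibition above about 95% and at least 55% of replicates individually reaching it, limit read from the data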
T cruzi growth-3 = Trypanosoma cruzi proliferation inhibition; shares compounds with T cruzi growth-1; T. cruzi beta-gal in NIH3T3, GalScreen luminescence, 90 h; inhibition, % at 2.09 µM; 5,600 compounds, 21% hits; AID 651740;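 active = mean inhibition above about 95%, with at least 55% of replicates also reaching it, limit read from the data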;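 also: plate controls were neutral control median for no effect and positive control median for full effect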
3T3 cytotox = cytotoxicity in mouse NIH/3T3 fibroblasts | NIH/3T3 viability, CellTiter-Glo ATP luminescence, 90 h | 5,600 compounds, 14% hits | cytotoxicity (signal decrease), % at 8.35 µM | AID 651742 | shares compounds with T cruzi growth-1;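 active = mean signal decrease across replicates above about 35% based on untreated-well scatter, with enough replicates individually passing, limit read from the data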;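 also: 0% = median of neutral control wells and 100% = median of positive control wells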
3T3 cytotox 2 = cytotoxicity in mouse NIH/3T3 fibroblasts; 5,600 compounds, 56% hits; inhibition, % at 24.9 µM; shares compounds with T cruzi growth-1; NIH/3T3 viability, CellTiter-Glo ATP luminescence, 90 h;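 active = mean loss of cell viability signal at or above a set limit, and enough replicates individually reaching it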;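 also: 0% = median of neutral control wells and 100% = median of positive control wells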
The depositor's hits bear a star; ? = inconclusive; / = no result given.

SMILES	T cruzi growth-1	Pf Dd2 growth	C diff HTS	others
O=C(CC1CC1)Nc1ccc2c(c1)[C@H]1C[C@@H](CC(=O)N3CCCCC3)O[C@H](CO)[C@H]1O2	104*	8	-2	T cruzi growth-2=?;T cruzi growth-3=22;3T3 cytotox=6;3T3 cytotox 2=15
OC[C@H]1[C@H](c2ccc(-c3ccccc3)cc2)[C@@H]2CN(Cc3cncnc3)CCCCN12	107*	-40	-3	T cruzi growth-2=103*;T cruzi growth-3=94;3T3 cytotox=23;3T3 cytotox 2=34*
C[C@@H]1CN([C@H](C)CO)C(=O)Cc2cc(NS(C)(=O)=O)ccc2O[C@H]1CN(C)Cc1ccccc1	24	-8	-1
C[C@@H]1CCCCO[C@@H](CN(C)Cc2ccc(C(F)(F)F)cc2)[C@H](C)CN([C@H](C)CO)C(=O)c2cc(NS(=O)(=O)c3ccc(Cl)cc3)ccc2O1	93	-36	25
CC(C)NC(=O)N(C)C[C@@H]1Oc2cc(C#Cc3cccc(F)c3)ccc2S(=O)(=O)N([C@@H](C)CO)C[C@H]1C	36	-50	-28
CC(C)C(=O)Nc1ccc2c(c1)C(=O)N(C)[C@H]1CC[C@@H](CC(=O)NCc3ccc(F)cc3)O[C@H]1CO2	8	-12	-2
C[C@@H]1CN([C@@H](C)CO)S(=O)(=O)c2ccc(C#Cc3ccncc3)cc2O[C@@H]1CN(C)S(=O)(=O)c1ccc(F)cc1	114*	-83*	8	T cruzi growth-2=?;T cruzi growth-3=51;3T3 cytotox=34*;3T3 cytotox 2=44*
C[C@@H]1CCCCO[C@H](CN(C)S(=O)(=O)c2ccccc2)[C@H](C)CN([C@H](C)CO)C(=O)c2cc(NC(=O)Nc3ccccc3)ccc2O1	103*	-85*	/	T cruzi growth-2=113*;T cruzi growth-3=61;3T3 cytotox=18;3T3 cytotox 2=34*
C[C@@H]1CN([C@H](C)CO)C(=O)Cc2cc(NC(=O)CCN3CCOCC3)ccc2O[C@@H]1CN(C)C	/	-4	0
C[C@@H]1CN([C@@H](C)CO)C(=O)c2cc(C#CCC3CCCC3)cnc2O[C@H]1CN(C)C(=O)CC1CC1	100*	-33	15	T cruzi growth-2=?;T cruzi growth-3=48;3T3 cytotox=21;3T3 cytotox 2=39*
COc1cccc(NC(=O)N(C)C[C@@H]2Oc3cc(-c4ccccc4F)ccc3S(=O)(=O)N([C@@H](C)CO)C[C@H]2C)c1	68	-14	-5
CCC(=O)N1C[C@@H](O)COC[C@H]2O[C@@H](CC(=O)NCc3cc(F)cc(F)c3)CC[C@@H]21	30	0	43
COc1ccc(S(=O)(=O)N[C@@H]2CC[C@@H](CCn3cc(C(C)C)nn3)O[C@H]2CO)cc1	39	10	/
C[C@@H]1CN([C@H](C)CO)C(=O)c2ccccc2-c2ccccc2CO[C@@H]1CN(C)C(=O)Nc1ccnc(N2CCOCC2)c1	?	-15	0	T cruzi growth-2=89;T cruzi growth-3=33;3T3 cytotox=-2;3T3 cytotox 2=7
N#C[C@H]1[C@@H](c2ccc(C3=CCCCC3)cc2)[C@@H](CO)N1C(=O)NC1CCCC1	/	-41	2
C[C@@H]1CN([C@@H](C)CO)C(=O)c2cc(C#Cc3ccccn3)cnc2O[C@H]1CN(C)Cc1ccccc1	128*	-38	3	T cruzi growth-2=105*;T cruzi growth-3=92;3T3 cytotox=1;3T3 cytotox 2=10
O=C(C[C@@H]1C[C@H]2c3cc(NC(=O)C4CCOCC4)ccc3O[C@H]2[C@H](CO)O1)NCc1ccccn1	84	3	0
C[C@@H]1CN([C@H](C)CO)C(=O)c2cc(NC(=O)Cc3cn(C)c4ccccc34)ccc2O[C@H]1CN(C)S(=O)(=O)c1ccccc1	15	-29	6
O=C(C[C@@H]1C[C@H]2c3cc(NC(=O)NC4CCCC4)ccc3O[C@H]2[C@H](CO)O1)NCc1cccc(F)c1	/	1	-3
COc1ccc(NC(=O)N(C)C[C@@H]2OCCCC[C@@H](C)Oc3ccc(NC(=O)c4ccccc4)cc3C(=O)N([C@@H](C)CO)C[C@H]2C)cc1	59	-19	3
C[C@@H]1CN([C@@H](C)CO)C(=O)c2cc(NC(=O)Cn3cnnn3)ccc2O[C@@H]1CN(C)C(=O)Nc1ccc2c(c1)OCO2	-105	-20	/
CNC[C@@H]1Oc2ccc(NC(=O)C3CCCCC3)cc2C(=O)N([C@H](C)CO)C[C@@H]1C	20	5	-2
C[C@H](CO)N1C[C@H](C)[C@H](CN(C)Cc2ccc3c(c2)OCO3)OCCCC[C@H](C)Oc2ccc(NC(=O)Nc3ccc(F)cc3)cc2C1=O	88	-15	16
COc1ccc(-c2ccc([C@H]3[C@@H](CO)N4CCCCN(C(=O)NC(C)C)C[C@@H]34)cc2)cc1	81	18	-5
C[C@H](CO)N1C[C@H](C)[C@@H](CN(C)Cc2ccc(C(=O)Nc3ccccc3N)cc2)Oc2ccc(NC(=O)Cc3ccccc3)cc2C1=O	72	-79	-1

Screens deposited in PubChem BioAssay by Broad Institute.
